Screens (PubChem)
The list is not random: actives were taken first. Their share in the collection is about 2.1%.
U2OS ROS induce = cancer cell ROS induction; ROS induction (% of piperlongumine), % at 10 µM; 46,000 compounds, 2% hits; U2OS ROS induction, H2DCF-DA fluorescence; AID 624156; in the data active = ROS induction above about 79%, passing the limit was not always enough; inconclusive = no clear call, values can overlap the other calls;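 note: 0% = DMSO vehicle median and 100% = reference compound median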
PD-1 reverse act = activators reversing PD-1 mediated T-cell inhibition; primary human CD4 T cells, PD-L1 beads, CellTiter-Glo 96 h; activation, % (test concentration not listed); 29,000 tested, under 10 active; AID 2316; call rule not given here;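 note: 0% = median vehicle wells and 100% = positive control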
YB-1 expression = YB-1 expression inhibition. 30,000 compounds, 0.37% hits. AID 434959. U2OS, qRT-PCR YB-1 vs CDIP delta delta Cp, 16 h; active compounds read high; zero = DMSO, each unit about twofold. delta delta Cp (YB-1 minus CDIP) (concentration not given with the values);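 active = delta delta Cp rounded down to an integer at or above 3, about 3 SD of DMSO wells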;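 note: higher means less YB-1 transcript or more CDIP transcript relative to DMSO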
Starred values were filed as active, the others as inactive; ? = inconclusive; . = no result shown.

SMILES	U2OS ROS induce	PD-1 reverse act	YB-1 expression
C[C@@H]1CN([C@H](C)CO)C(=O)c2cccc(NC(=O)c3ccncc3)c2O[C@H]1CN(C)C(=O)Nc1ccc2c(c1)OCO2	-4	1	-0.21
COc1ccc(NC(=O)N(C)C[C@@H]2OCCCC[C@@H](C)Oc3ccc(NC(=O)Nc4ccc5c(c4)OCO5)cc3C(=O)N([C@H](C)CO)C[C@@H]2C)cc1	118*	-1	0.025
O=C(Nc1nc2ccc(Cl)cc2s1)C1CN(C(c2ccccc2)c2ccccc2)C1	10	.	.
C[C@H]1CN([C@@H](C)CO)C(=O)c2cccc(NC(=O)Nc3ccc4c(c3)OCO4)c2O[C@@H]1CN(C)Cc1ccc(C(F)(F)F)cc1	70	-3	-0.45
COc1ccc(S(=O)(=O)N(C)C[C@H]2Oc3ccc(NC(=O)Nc4ccc(F)cc4)cc3C(=O)N([C@@H](C)CO)C[C@H]2C)cc1	8	1	0.12
C[C@@H]1CN([C@H](C)CO)C(=O)c2cccc(NC(=O)Nc3ccc(C(F)(F)F)cc3)c2O[C@@H]1CN(C)C(=O)Nc1ccc2c(c1)OCO2	94*	-3	0.35
C[C@@H]1CN([C@@H](C)CO)C(=O)c2cccc(NC(=O)CCCCCC(=O)Nc3ccccc3N)c2O[C@H]1CN(C)Cc1ccccc1	53	-2	-0.24
C[C@H](CO)N1C[C@H](C)[C@@H](CN(C)Cc2ccc(-c3ccccc3)cc2)Oc2c(NC(=O)C3CC3)cccc2C1=O	173*	.	0.73
C[C@H](CO)N1C[C@H](C)[C@@H](CN(C)Cc2ccc(-c3ccccc3)cc2)Oc2ccc(N(C)C)cc2C1=O	94*	-2	0.12
COc1ccc(NC(=O)Nc2ccc3c(c2)C(=O)N([C@H](C)CO)C[C@H](C)[C@@H](CN(C)C(=O)Nc2ccc4c(c2)OCO4)OCCCC[C@@H](C)O3)cc1	20	1	-0.13
COc1ccc(S(=O)(=O)N(C)C[C@H]2Oc3c(NC(=O)c4nc5ccccc5s4)cccc3C(=O)N([C@@H](C)CO)C[C@H]2C)cc1	13	.	7.9*
COc1ccc(OCC(=O)Nc2cc(-c3nc4ccccc4o3)ccc2C)cc1	1	-1	.
C[C@@H]1CN([C@H](C)CO)C(=O)Cc2cc(NS(=O)(=O)c3ccc(F)cc3)ccc2O[C@H]1CN(C)Cc1ccc(C(F)(F)F)cc1	207*	-3	-0.16
CC(=O)OC/C(=C\COc1cc(=O)oc2cccc(C)c12)CCC=C(C)C	110*	.	-0.56
COc1ccc(S(=O)(=O)Nc2ccc3c(c2)C(=O)N([C@H](C)CO)C[C@@H](C)[C@H](CN(C)Cc2ccc(-c4ccccc4)cc2)O3)cc1	14	2	.
CNC[C@@H]1Oc2ccc(NC(=O)CCN3CCOCC3)cc2CC(=O)N([C@H](C)CO)C[C@H]1C	-20	1	9.5*
O=C(Cc1cccs1)N1CCN(c2ccccc2)CC1	-10	.	.
C[C@@H]1CCCCO[C@@H](CN(C)C(=O)Nc2cccc3ccccc23)[C@@H](C)CN([C@H](C)CO)C(=O)c2cc(NC(=O)Nc3cccc4ccccc34)ccc2O1	48	0	-0.34
COC(=O)c1cc(NC(=O)c2cccc(Cl)c2)cc(C(=O)OC)c1	-7	.	.
Cc1ccc(NC(=O)Cn2nc(C)c([N+](=O)[O-])c2C)cc1C	169*	-1	.
C[C@H](CO)N1C[C@H](C)[C@@H](CN(C)C(=O)Nc2ccc(N3CCCCC3)cc2)OCc2cnnn2CCCC1=O	1	.	0.2
Cc1cc(C(=O)Nc2cccc3c2O[C@H](CN(C)Cc2ccc(-c4ccccc4)cc2)[C@H](C)CN([C@H](C)CO)C3=O)n(C)n1	16	.	-0.13
COc1ccc([Si](C)(C)[C@@H]2[C@@H](CCn3cc(CCO)nn3)O[C@]3(C(=O)N(Cc4ccc(N5CCC5=O)cc4)c4ccccc43)[C@H]2C)cc1	35	.	0.24
C[C@@H]1CCCCO[C@@H](CN(C)Cc2ccncc2)[C@@H](C)CN([C@H](C)CO)C(=O)c2cc(NC(=O)C3CCCCC3)ccc2O1	16	0	0.16
COc1ccc(NC(=O)CSc2nc3scc(C)c3c(=O)[nH]2)cc1	91*	1	.
SMILES	U2OS ROS induce	PD-1 reverse act	YB-1 expression
COc1ccc(C2=NN(S(C)(=O)=O)C(c3ccc(C)cc3)C2)cc1 (centres undefined)	33	0	0.048
CC(C)(C)c1ccc(-c2nc(=O)[nH]n2-c2ccccc2)cc1	-4	.	.
C[C@H](CO)N1C[C@H](C)[C@@H](CN(C)Cc2ccc(Cl)c(Cl)c2)Oc2ccc(NC(=O)Cc3cn(C)c4ccccc34)cc2C1=O	152*	-2	0.098
C[C@H](CO)N1C[C@H](C)[C@@H](CN(C)Cc2ccc(Oc3ccccc3)cc2)Oc2c(NC(=O)C3CC3)cccc2C1=O	84*	-2	-0.089
CCc1ccc(CNC(=O)C2CCN(c3nc4ccccc4o3)CC2)cc1	-12	.	.
CSc1c(-c2ccc(Cl)cc2)[nH]c2ccccc12	-34	.	.
O=C(Oc1ccc(OC(=O)c2ccco2)cc1)c1ccco1	-3	-5	0.52
C=C1C(=O)O[C@H]2[C@H]1[C@@H](OC(=O)/C(C)=C/C)C(OC(C)=O)/C(C(=O)OC)=C\CC[C@@]1(C)O[C@H]21 (some centres undefined)	32	-12	-0.27
Cc1ccc(Nc2nnc(-c3ccc(C)c(S(=O)(=O)NCC4CCCO4)c3)c3ccccc23)cc1 (centres undefined)	216*	-1	-0.32
CCOC(=O)N1CCc2c(sc3c2c(=O)n(Cc2ccccc2)c(=O)n3CC(=O)NC(C)CC)C1 (centres undefined)	32	.	.
C[C@@H]1CCCCO[C@H](CN(C)C(=O)Nc2ccc3c(c2)OCO3)[C@@H](C)CN([C@H](C)CO)C(=O)c2cc(NC(=O)Nc3ccccc3)ccc2O1	26	1	0.041
O=c1c2c3c(sc2ncn1/N=C/c1cc(Br)ccc1O)CCCC3	4	.	.
CC(C)CC1NC(=O)C(CC(C)C)N(O[C@@H]2O[C@H](COC(=O)CCC(=O)O)[C@@H](O)[C@H](O)[C@H]2O)C1=O (some centres undefined)	-8	-6	4.9*
Cc1ccc(S(=O)(=O)Nc2ccc3c(c2)C(=O)N([C@@H](C)CO)C[C@H](C)[C@H](CN(C)C(=O)Nc2ccccc2)O3)cc1	2	-1	-0.34
O=C(C1=CCN(S(=O)(=O)c2ccccc2)CC1)N1CCCCC1	17	.	.
C[C@H](CO)N1C[C@H](C)[C@H](CN(C)Cc2ccc(C(=O)O)cc2)Oc2ccc(NC(=O)Cc3cn(C)c4ccccc34)cc2C1=O	-5	1	0.24
Cc1c(NC(=O)COc2ccccc2Cl)cccc1C(=O)O	-3	1	.
C[C@H]1CN([C@@H](C)CO)C(=O)CCCn2nncc2CO[C@H]1CN(C)Cc1ccc(-c2ccccc2)cc1	15	.	-0.4
COc1cccc(CN(C)C[C@@H]2OCc3cnnn3CCCC(=O)N([C@@H](C)CO)C[C@H]2C)c1	?	.	-0.64
C[C@@H]1CN([C@@H](C)CO)C(=O)c2cccc(NC(=O)CCCCCC(=O)Nc3ccccc3N)c2O[C@H]1CN(C)Cc1ccc(Cl)c(Cl)c1	154*	-3	-0.024
COc1cc([N+](=O)[O-])ccc1NC(=O)CS(=O)(=O)Cc1ccccc1	-7	-1	.
c1ccc(Cn2ncc3c(Nc4ccc5ccccc5c4)ncnc32)cc1	-5	.	.
O=C1NN=C(c2ccccc2)/C1=C1\OC(c2ccccc2)=CS1	138*	0	-0.29
C[C@H](CO)N1C[C@H](C)[C@H](CN(C)Cc2ccc(-c3ccccc3)cc2)Oc2c(NC(=O)C3CC3)cccc2C1=O	18	-6	0.034
C[C@@H]1CCCCO[C@H](CN(C)C(=O)c2ccccc2)[C@@H](C)CN([C@H](C)CO)C(=O)c2cc(NC(=O)NC3CCCCC3)ccc2O1	21	2	0.058
C[C@@H]1CN([C@H](C)CO)C(=O)Cc2cc(NC(=O)Cc3ccccc3)ccc2O[C@@H]1CN(C)Cc1ccc(Oc2ccccc2)cc1	95*	-5	0.012
